# High-throughput results (PubChem)
# An excerpt weighted towards active compounds, which were near 4.7% of everything screened.
# D1 potentiator: enhances dopamine response at the human D1 receptor; HEK293 TREx D1 cells, calcium flux, dopamine EC20 potentiation; P21728; actives 0.036% (n = 360,000); potentiation, % at 10 µM; AID 504651; in the data active = potentiation above about 30%
# D1 antagonist: blocks dopamine activation of the human D1 receptor; P21728; actives 3.2% (n = 360,000); activity change, negative = inhibition, % at 10 µM; HEK293 TREx D1 cells, calcium flux, dopamine EC80; active compounds read low; in the data active = activity change below about -30%
#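 Tetracycline-induced HEK293 Trex D1 cells, force-coupled to calcium, dye-loaded; compounds added and read 180 s, then EC80 dopamine added and calcium flux tracked kinetically another 180 s.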
# D1 agonist: activates the human D1 dopamine receptor; P21728; HEK293 T-REx D1 cells, calcium flux, agonist mode; activation, % at 2 µM; actives 1% (n = 360,000); AID 504660
#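 Inducible HEK293 T-REx D1 cells, force-coupled to calcium signalling, were plated at 4000 cells/well with tetracycline and held overnight at 30 C. After no-wash calcium dye loading, compound-evoked calcium rise over 180 s flagged agonists.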
# TRHR PAM: allosteric enhancers of human TRH receptor; P34981; TRHR cells, fluo-8 calcium fluorescence, EC20 TRH enhancement; enhancement, % at 2 µM; actives 0.66% (n = 360,000); AID 493056; in the data active = enhancement above about 30%
# Target sequence (P34981 whole entry, looked up): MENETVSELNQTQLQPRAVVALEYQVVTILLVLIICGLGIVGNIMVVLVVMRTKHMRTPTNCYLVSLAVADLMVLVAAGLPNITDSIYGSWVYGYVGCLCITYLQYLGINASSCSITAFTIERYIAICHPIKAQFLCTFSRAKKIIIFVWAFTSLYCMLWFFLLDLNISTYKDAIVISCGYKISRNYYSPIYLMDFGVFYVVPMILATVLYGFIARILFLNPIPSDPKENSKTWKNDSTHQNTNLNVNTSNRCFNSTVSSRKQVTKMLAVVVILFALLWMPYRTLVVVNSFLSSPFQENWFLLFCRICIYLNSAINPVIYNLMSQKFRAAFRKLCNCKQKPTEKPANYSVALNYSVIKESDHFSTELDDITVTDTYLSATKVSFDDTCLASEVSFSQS
#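 TRHR-expressing cells loaded with fluo-8 calcium dye were read kinetically (ex 480/em 530) during compound addition, then stimulated with an EC20 of TRH (10 nM final). Enhancement of the Gq-mediated intracellular calcium response was scored.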
# TRHR ag: activates the human TRH receptor; P34981; TRHR cells, calcium flux fluo-8, FDSS agonist mode; activation, % at 2 µM; actives 0.18% (n = 360,000); AID 493084
#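 In this calcium-flux screen, cells bearing human TRHR are dye-loaded with fluo-8, baselined for 10 cycles, then exposed to library compounds; positive kinetic calcium responses during the agonist phase mark hits, with TRH as control.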
# Hits are given with their value; - = inactive; . = no result shown. Cut-off read from the data, not from the text of the source, unless noted: active = activation above about 30%; inactive = the rest.
SMILES,D1 potentiator,D1 antagonist,D1 agonist,TRHR PAM,TRHR ag
CCOC(=O)c1noc2nc(C)n(CC(=O)NC(C)CC)c(=O)c12 (configuration not stated),-,-,-,34,-
Cc1cccc(C(=O)NC(=S)NNC(=O)Cc2ccccc2)c1,-,-,72,-,-
CC(C)COC(=O)C(N)C(C(=O)OCC(C)C)c1ccccc1 (configuration not stated),-,-34.5,-,-,-
O=C(COC(=O)COc1ccc(Cl)cc1)NC1CCCCC1,-,-,-,-,-
COc1ccc(-c2cn(-c3ccc(C)cc3)c(S(=O)(=O)CC(=O)Nc3ccccc3)n2)cc1,-,-,-,-,-
NNc1nc(-c2ccccc2)cc(-c2ccccc2)n1,-,-,-,-,-
Cn1c(=O)[nH]c(=O)c2c1nc(CN1CCN(c3cccc(Cl)c3)CC1)n2CCCc1ccccc1,-,-31,-,-,-
CC(C)c1ccc(NC(=O)C2CCCN2S(=O)(=O)c2ccc3nc(-c4ccccc4)[nH]c3c2)cc1 (configuration not stated),-,-,-,-,-
Cc1cc(C)c2c(N)c(C(=O)Nc3cccc(C)c3C)sc2n1,-,-30.9,-,-,-
COc1ccc(C)cc1NC(=O)C(=O)NCCc1sc(-c2ccc(Cl)cc2)nc1C,-,-,-,-,-
O=C(Nc1ccncc1)Nc1ccc(Br)cc1Cl,-,-34,-,-,-
CC(C)c1ccc(NC(=O)CN2C(=O)COc3ccc(S(=O)(=O)N4CCCCC4)cc32)cc1,-,-,-,-,-
Cc1nc2n(c(=O)c1CCN1CCC(c3noc4cc(F)ccc34)CC1)CCCC2,.,-75.0,.,-,-
COc1ccc(-c2c3c(=O)n(C)c(=O)n(C)c3c3n2-c2ccccc2NC3c2ccco2)cc1 (configuration not stated),-,-,-,-,-
COc1ccc(NS(=O)(=O)c2cc(Br)cc3c2N(C(=O)C2CC2)CC3)cc1OC,-,-,-,49,-
Cn1ncc(Cl)c1C(=O)Nc1ccc2c(c1)CCC2,-,-,-,-,-
COC(=O)c1ccc(-n2c(/C=C\c3cccc(Br)c3)nc3ccccc3c2=O)cc1,-,-32,-,-,-
CCOC(=O)C(NC(=O)c1cccc(Cl)c1)(OCc1ccc(F)cc1)C(F)(F)F (configuration not stated),-,-34.9,-,-,-
Nc1nonc1-n1nnc(C(=O)N/N=C/c2ccc(F)cc2)c1-c1ccc2c(c1)OCO2,-,-,-,-,-
Cn1c(=O)c2c(-c3ccccc3Cl)n(-c3cc(Cl)ccc3O)cc2n(C)c1=O,-,-,43,-,-
CCCCCCn1c(/C=C/c2ccccc2)nc2ccccc21,-,-31,-,-,-
OC(CNCCc1ccc(C(F)(F)F)cc1)COC(c1ccccc1)c1ccccc1 (configuration not stated),52,-,101,-,-
Cc1cc(NC(=O)CSc2nc(-c3ccc(Cl)cc3)cs2)no1,-,-45.9,-,-,-
Cc1ccc(CSc2cn(CC(=O)N3CCCCCC3)c3ccccc23)cc1,-,-,-,-,-
COc1ccc(CCNC(=O)CCCn2nc(C)c3sc4ccccc4c3c2=O)c(OC)c1,-,-,-,-,-
SMILES,D1 potentiator,D1 antagonist,D1 agonist,TRHR PAM,TRHR ag
CC(=O)N1CCCc2ccc(NS(=O)(=O)c3ccc(C)cc3)cc21,-,-,-,-,-
CCCCCCCCCCSc1n[nH]c(NC(C)=O)n1,-,-41,-,-,-
N#Cc1nc(COc2cccc(Cl)c2)oc1NCCc1ccccc1,-,-,-,-,-
N#C/C(=C\c1coc2ccc(O)cc2c1=O)C(=O)Nc1nc2ccccc2s1,-,-52.1,226.9,-,73.6
Cc1cc(N2CCOCC2)nc2ccc(NC(=O)CCC(=O)N3CCN(c4ccc(F)cc4)CC3)cc12,-,-,-,-,-
COc1ccc(S(=O)(=O)c2nnn(-c3cc(Cl)c(OC)cc3OC)c2C)cc1,-,-,61,-,-
O=C(Nc1cccc(-c2ccc(N3CCCCC3)nn2)c1)C(F)(F)F,-,-33,-,-,-
CC(C)(C)c1ccc(OCCC(=O)OCC(=O)NC2CCCCC2)cc1,-,-44,-,-,-
CCCC(=O)N1CCN(Cc2ccc3c(c2)OCO3)CC1,-,-,-,-,-
COc1ccc(S(=O)(=O)N(CCc2ccccc2)CC(=O)Nc2cccc(OC)c2)cc1,-,-31,31,-,-
O=C(CN1CCN(S(=O)(=O)c2ccccc2F)CC1)Nc1ccnn1C1CCCC1,-,-39.8,-,-,-
O=C(/C=C/c1ccco1)NC(=S)Nc1cccc([N+](=O)[O-])c1,-,-,-,32.3,-
Cc1cccc(-c2nc(C#N)c(NCc3ccco3)o2)c1,-,-31,-,-,-
CCn1cc([N+](=O)[O-])c(C(=O)N2N=C(c3ccc(OC)cc3OC)CC2c2ccccc2O)n1 (configuration not stated),-,-31,-,-,-
Cc1ccc(-n2nc3c(c2NC(=O)c2ccc4c(c2)OCO4)CS(=O)(=O)C3)cc1,-,-,-,-,-
O=c1[nH]c(=O)n(Cc2ccco2)c2c1C(C(F)(F)F)(C(F)(F)F)N=C(CCC1CCCCC1)N2,-,-,-,-,-
CCOc1cc(CNC(=O)c2ccc3nc(C(C)C)oc3c2)cc(OCC)c1OCC,-,-,-,-,-
Cc1ccc(N2CCN(C(=O)C3CCN(S(=O)(=O)c4ccc5c(c4)oc(=O)n5C)CC3)CC2C)cc1 (configuration not stated),-,-44.4,-,-,-
CN1CCN(C(=O)CCCOc2ccc(Cl)cc2Cl)CC1,-,-,-,-,-
CC(=O)c1cccc(NC(=O)CCCSc2nc(-c3ccco3)cc(C(F)(F)F)n2)c1,-,-,-,-,-
CC(=O)Cn1cnc2sc(-c3ccccc3)cc2c1=O,-,-36,-,-,-
